Screening data: PubChem, National Center for Advancing Translational Sciences (NCATS)
Shown are actives, neighbours in structure and some others; about 21% of the full set was active somewhere.
Pf growth 48h – inhibits P. falciparum growth in the first generation, 48 h | P. falciparum luciferase growth in erythrocytes, 48 h | Potency, µM (highest dose often 28.7 µM), without a hit: at the top dose activity change, negative = inhibition, most hits filed as inhibitors | hit rate 5.9% among 310,000; further: potency means the concentration at half of the fitted maximal effect; on the % scale 0 is the no-effect control and ±100 the full control effect
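Luciferase-expressing parasites in RBCs, 2% Hct / 0.1% parasitemia final; RPMI 1640 + 0.5% Albumax; 37 C, 5% CO2, one generation; luminescence read-out, lower signal = inhibition.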
NS1 function inh – influenza NS1 inhibition; Potency, µM (top dose mostly 46.1 µM), for the others: at the top dose activity, positive = more growth; hit rate 0.4% among 270,000; AID 2326; calls by dose curve; further: potency means the concentration at half of the fitted maximal effect; actives are rising curves; nearly all actives have a fitted effect of over 50% in size
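Compounds were scored for reversing the slow growth caused by influenza A NS1 in S. cerevisiae, measured by optical density at 600 nm. Assay medium contained 2% galactose at pH 6.0; NS1-free yeast of the same strain were the positive control.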
Pf growth 96h – inhibits malaria parasite growth, 96 h; P. falciparum luciferase reporter growth, 96 h; Potency, µM (doses to about 28.7 µM), inactives show at the top dose activity change, negative = inhibition, usual class: inhibitors; hit rate 6.9% among 320,000; AID 504834; further: potency means the concentration at half of the fitted maximal effect; on the % scale 0 is the no-effect control and ±100 the full control effect
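Delayed-death screen, second-generation endpoint: infected erythrocytes, 2% hematocrit, 0.05% parasitemia final; 96 hours at 37 C, 5% CO2; luciferase detection reagent; luminescence decrease equals reduced growth.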
Sm TGR block – inhibitors of Schistosoma mansoni thioredoxin glutathione reductase | Q962Y6 | purified TGR, DTNB reduction, TNB absorbance 405 nm | Potency, µM (titrated, usually from 114 µM), without a hit: at the top dose activity change, negative = inhibition, usual class: inhibitors | hit rate 3% among 360,000 | AID 485364; further: potency means the concentration at half of the fitted maximal effect; on the % scale 0 is the no-effect control and ±100 the full control effect; nearly all actives have a fitted effect of over 60% in size
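Kinetic colorimetric format: TGR-catalysed, NADPH-driven DTNB reduction monitored via TNB absorbance. Enzyme dispensed at 20 nM; compound exposure 15 min at room temperature before reaction start.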
CHX counter – affects cycloheximide protein synthesis inhibition readout, counter-screen; max response, %; AID 2314; cell reporter, cycloheximide protein synthesis inhibition counterscreen; hit rate 12% among 300,000; in the data active means max response mostly above about 13%, no sharp cut-off; inactive means mostly below about 14%; further: read at 38.3 µM for the half of the compounds with a filed dose; 0% is about no effect
Shiga inhibitor – blocks Shiga toxin action in Vero cells | Vero cells, Shiga toxin protein synthesis inhibition reporter | inhibition, % at 38.7 µM | hit rate 9.2% among 290,000 | AID 2315; in the data active means inhibition mostly above about 28%, no sharp cut-off; inactive means mostly below about 43%; further: 0% is about no effect
Starred values were filed as active, the others as inactive; i = inactive; u = inconclusive; x = no result given. Unless noted, the call rests on the fitted dose curve; in most records, active means well fitted curve in the direction sought with a large enough effect; inconclusive means small, poorly fitted or top-dose-only effect, or another doubt; inactive means no such curve, though single readings can be large; an effect the other way counts as inactive or inconclusive.

SMILES	Pf growth 48h	NS1 function inh	Pf growth 96h	Sm TGR block	CHX counter	Shiga inhibitor
CCOc1ccc(C(=O)CCN2CCCCCC2)cc1	-4%	-54%	0%	0.32µM*	15	-2
Cc1ccc(Nc2ncc(C(=O)Nc3ccc(F)cc3F)c3ccccc23)cc1Cl	x	x	x	-1%	x	x
COc1ccc(NC(=O)c2cncc(Br)c2)cc1S(=O)(=O)N1CCCCC1	u	5%	-101%	4%	-2	16
CCCCN(C(=O)CSc1nnc(Nc2ccccc2)s1)c1c(N)n(CCC)c(=O)[nH]c1=O	9%	-8%	-25%	3%	-6	16
COc1ccc(CN(C)C(=O)C(Cc2ccccc2)NC(=O)c2ccccc2)c(OC)c1 (stereo unspecified)	10µM*	x	u	-4%	x	x
Cc1ccccc1CN1C(=O)c2ccccc2S(=O)c2ccc(C(=O)NCc3ccc4c(c3)OCO4)cc21 (stereo unspecified)	x	x	x	9%	x	x
Cc1cc(C)n2nc(SCc3ncc(-c4ccccc4)o3)nc2n1	-7%	-13%	-17%	u	5	-9
COC(=O)c1cc(OC)c(OC)cc1NC(=O)Nc1ccc(OC)cc1	x	3%	-1%	-5%	-4	-8
CCOC(=O)c1nc(C)sc1-c1ccnn1S(=O)(=O)c1ccccc1C(F)(F)F	-28%	2%	9%	2%	6	-4
O=C(N/N=C/c1cccc(C(F)(F)F)c1)c1cc2c(s1)-c1ccccc1CC2	-1%	-6%	57%	2%	5	-6
C=C1CCN(C(Cc2ccccc2)C(=O)OC)S(=O)(=O)c2ccc(F)cc21 (stereo unspecified)	-14%	-40%	u	22µM*	-4	-4
Cc1ccc(NC(=O)c2cc(=O)n(Cc3ccccc3)c(=O)[nH]2)cc1C	21%	x	6%	-21%	4	-9
O=C(CCCn1c(=S)[nH]c2cc3c(cc2c1=O)OCO3)NCCc1ccccc1Cl	-26%	-15%	4%	2%	0	-2
CCN(CC)c1nc2ccccc2[nH]1	-9%	-6%	66%	2%	-3	-28
O=C(NCc1ccco1)Nc1ccc(Br)cc1	46%	-35%	11%	0%	21	66*
CCn1c(Cc2ccc(OC)cc2)nnc1SCC(=O)Nc1nc2ccccc2s1	1%	-4%	30%	5%	-2	-7
CC(C)(C)c1ccc(OCCCN2CCCC2)cc1	-5%	-6%	-24%	7%	-2	-6
CCN(CC)CCCNC(=S)N(Cc1cccnc1)Cc1cc2cc(C)ccc2[nH]c1=O	2.3µM*	-5%	5.9µM*	-21%	-2	18
Cc1cc(-c2ccc(C(C)C)c(S(=O)(=O)NCc3ccco3)c2)on1	-19%	-18%	u	u	30*	34*
Cc1cc(Br)cc(C)c1OCC(=O)NNC(=O)c1cccs1	-9%	-18%	12µM*	0%	-3	-13
COc1ccc(-c2oc3ccccc3c2C(=O)OCc2ccccc2OC)cc1	-13%	-1%	u	7%	1	-3
Oc1ccccc1N1CCN(c2ncnc3scc(-c4ccccc4)c23)CC1	5.9µM*	-4%	5.2µM*	5%	-3	-5
CCOCCCNC(=S)N1CCN(c2nc(-c3ccc(F)cc3)cs2)CC1	9.3µM*	-14%	u	10%	1	x
Cc1ccc(S(=O)(=O)N2CCc3cc(C(=O)NCCc4ccccc4)ccc32)cc1	x	x	x	2%	x	x
Cc1cc(OCC(=O)NC2CC2)c2c(C)c(C)c(=O)oc2c1	-2%	0%	12%	-4%	-1	-4
SMILES	Pf growth 48h	NS1 function inh	Pf growth 96h	Sm TGR block	CHX counter	Shiga inhibitor
CCOC(=O)C(=NC(C)C)NNc1cc(Cl)ccc1Cl	u	4%	0%	-24%	2	-12
Cc1ccccc1N(CC(=O)NCCSCc1ccccc1)S(C)(=O)=O	-14%	9%	12µM*	1%	-2	-9
Cc1ccnc(Sc2ccc([N+](=O)[O-])cn2)n1	u	1%	13µM*	-25%	10*	25
O=C(CCn1nc(-c2ccc(Cl)cc2)ccc1=O)NCc1cccnc1	1.2µM*	-3%	4%	-22%	21	-13
C[C@H](NC(=O)Cc1ccccc1)C(=O)N1CCC2(CC1)NCCc1[nH]cnc12	-2%	-1%	13%	u	-3	-6
COc1cc(CNc2ccccc2)c([N+](=O)[O-])cc1OC	13µM*	0%	i	-9%	1	x
COc1ccc(C(CNC(=O)c2cccc(NC(=O)c3cccs3)c2)N2CCCC2)cc1 (stereo unspecified)	12µM*	x	5.9µM*	-3%	x	x
CCc1cc(=O)[nH]c(SCC(=O)N2CCC(Cc3ccccc3)CC2)n1	-5%	x	-8%	0%	x	x
CCC(CC)C(=O)Nc1nc(-c2ccc3c(c2)CCN3C(=O)C2CC2)c(C)s1	x	14%	u	-10%	-5	-6
COc1cc(F)c(C2=CC(=O)C[C@H](c3ccc(Cl)cc3)C2)cc1F	u	x	u	-7%	x	x
CCOc1cc2c(cc1OCC)-n1cccc1C(c1ccccc1F)NC2 (stereo unspecified)	8.3µM*	3%	u	7%	2	-15
COc1cccc(/C(N)=N/OC(=O)Cc2ccccc2[N+](=O)[O-])c1	35%	x	u	12%	27*	113*
Cc1ccc2nc(-c3cccc(NC(=O)CSc4ccc(Cl)cc4)c3)oc2c1	x	x	x	1%	x	x
O=C(Nc1ccc(OC(F)(F)F)cc1)c1cccc(-n2cnnn2)c1	u	x	10µM*	10%	x	x
O=C(CSCc1ccccc1Cl)NN=C1CCCCCC1	7%	8%	6%	4%	-3	9
COc1ccc(-c2c(C)nn3c(N4CCN(c5ccccc5)CC4)cc(C)nc23)cc1OC	x	x	x	-7%	x	x
CCOC(=O)c1cn2nc(Oc3ccc(OC)cc3)ccc2n1	2%	5%	23%	8%	9	27
O=C(NCc1ccccn1)C1(C(F)(F)F)C/C(=C\Cc2ccccc2)CCCO1 (stereo unspecified)	x	x	x	x	17	2
Cc1cc(C)nc(SCc2ccc(C(=O)O)o2)n1	12%	6%	u	-21%	-1	-16
COc1ccc(N2CC(NC(=O)COc3ccc(F)cc3)CC2=O)cc1OC (stereo unspecified)	x	x	x	-6%	x	x
O=C(O)c1ccccc1Nc1ccc2nonc2c1[N+](=O)[O-]	0%	-3%	3%	-26%	-1	2
COC(=O)c1cc(S(=O)(=O)N2CCOCC2)c(Cl)cc1N1CCOCC1	9%	0%	x	22%	-4	4
O=C(CCSCc1ccc(Cl)cc1)NCc1cccnc1	4%	x	7%	0%	-3	-2
COc1ccc(-c2csc(NNC3=NCCCCC3)n2)cc1	12µM*	x	0%	-15%	29*	26*
CCn1c(C)cc(/C=C2/NC(=O)N(Cc3ccccc3F)C2=O)c1C	12µM*	12%	9.3µM*	-5%	-3	-15
O=C(Nc1ccc2c(c1)OCO2)C1CCN(S(=O)(=O)c2cccs2)CC1	-13%	-14%	3%	-26%	8.4*	42*
